Among the data in PubChem BioAssay are growth inhibition, inhibition and outcome values, retold here.

A number with no mark means an inactive call. For part of these data: Entries with a potency or affinity are not part of this list. Calls of active or inactive are those of the source. Unless noted, the rule behind the calls is not given here.

A short description of test [1]: antimalarial activity against Dd2 strain (AID 2302;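 active = growth inhibition above 50% at the single 2 µM test dose, taken to imply half-maximal potency below 2 µM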;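 note: 0% = DMSO untreated growth and 100% = chloroquine plus artemisinin killed control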). The note with it: P. falciparum Dd2 in RBCs, LDH growth readout, 72 h; at 2 µM; active compounds read high.
A short description of test [2]: HepG2 cytotoxicity, primary screen, cytotoxicity control for P. falciparum antimalarial project, cell-based, ATP luminescence (AID 2303;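 active = inhibition above 50%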;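 note: 0% = DMSO wells and 100% = digitonin-killed cells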). As to conditions: HepG2 viability, 24-48 h, at 10 µM, active compounds read high.
Test [3] deals with L-lactate dehydrogenase (Plasmodium falciparum (isolate CDC / Honduras)) (UniProt Q27743). The test is described as follows: PfLDH activity inhibition – cell lysate, 3D7 strain, counter-screen for P. falciparum growth inhibition project (AID 2304).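 Note: 0% = vehicle and 100% = reference inhibitor.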 As to conditions: P. falciparum 3D7 crude extract, LDH APAD/NBT absorbance; at 2 µM; active compounds read high. Background: The purpose of a counterscreen is to sort out artefacts and off-target activity.

Test [4] can be described thus: inhibition of 3D7 malaria parasite growth – strain 3D7 (AID 2306).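 Note: 0% = DMSO wells and 100% = chloroquine plus artemisinin control wells.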 The note with it: P. falciparum 3D7 erythrocytic growth, LDH absorbance, 72 h; at 2 µM; active compounds read high.
The target of test [5] is Calcium-dependent protein kinase 1 (Plasmodium falciparum (isolate 3D7)) (UniProt P62344). Description: PfCDPK1 kinase inhibitors, biochemical, TCAMS library (AID 1159585; cut-off not given, nearly all actives have IC50 up to about 0.98 µM;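 note: inhibitors leave more ATP so luminescence rises with inhibition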). The note with it: recombinant PfCDPK1, Kinase-Glo ATP depletion luminescence. For orientation: In Kinase-Glo more light means more ATP remaining.
Test [6] deals with Plasmodium falciparum protein kinase 6 (PK6, PF3D7_1337100) (UniProt Q8IDW1). Description: PfPK6 kinase inhibitors, biochemical, TCAMS library (AID 1159586). The note with it: recombinant PfPK6, Kinase-Glo ATP depletion luminescence.
The target in test [7] is Protein kinase 7 (PK7), Plasmodium falciparum 3D7 (PF3D7_0213400) (UniProt Q7YTF7). Description: inhibition of Plasmodium PK7 catalytic activity – biochemical, TCAMS antimalarial set, Kinase-Glo luminescence (AID 1159587). The note with it: recombinant PfPK7, Kinase-Glo ATP depletion luminescence.
Test [8] deals with Calcium-dependent protein kinase 4 (Plasmodium falciparum (isolate 3D7)) (UniProt Q8IBS5). Description: PfCDPK4 kinase inhibitors, biochemical, TCAMS library (AID 1159588; cut-off not given, nearly all actives have IC50 up to about 0.91 µM). The note with it: recombinant PfCDPK4, Kinase-Glo ATP depletion luminescence.
Calcium-dependent protein kinase 4 (Plasmodium falciparum (isolate 3D7)), sequence (Q8IBS5 whole entry, looked up): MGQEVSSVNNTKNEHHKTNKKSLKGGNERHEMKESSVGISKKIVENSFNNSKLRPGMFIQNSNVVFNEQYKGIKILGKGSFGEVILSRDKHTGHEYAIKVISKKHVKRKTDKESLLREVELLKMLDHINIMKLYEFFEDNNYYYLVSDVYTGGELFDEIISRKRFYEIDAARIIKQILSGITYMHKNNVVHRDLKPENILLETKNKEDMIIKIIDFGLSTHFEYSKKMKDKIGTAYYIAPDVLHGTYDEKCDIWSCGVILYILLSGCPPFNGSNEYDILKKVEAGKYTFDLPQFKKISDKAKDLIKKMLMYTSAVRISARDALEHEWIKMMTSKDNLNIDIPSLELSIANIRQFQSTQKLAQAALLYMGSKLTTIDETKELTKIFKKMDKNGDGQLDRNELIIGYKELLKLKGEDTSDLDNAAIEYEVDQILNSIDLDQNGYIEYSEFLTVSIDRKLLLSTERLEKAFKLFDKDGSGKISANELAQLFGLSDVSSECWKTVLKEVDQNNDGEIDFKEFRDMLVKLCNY

Protein kinase 7 (PK7), Plasmodium falciparum 3D7 (PF3D7_0213400), sequence (Q7YTF7 1-343): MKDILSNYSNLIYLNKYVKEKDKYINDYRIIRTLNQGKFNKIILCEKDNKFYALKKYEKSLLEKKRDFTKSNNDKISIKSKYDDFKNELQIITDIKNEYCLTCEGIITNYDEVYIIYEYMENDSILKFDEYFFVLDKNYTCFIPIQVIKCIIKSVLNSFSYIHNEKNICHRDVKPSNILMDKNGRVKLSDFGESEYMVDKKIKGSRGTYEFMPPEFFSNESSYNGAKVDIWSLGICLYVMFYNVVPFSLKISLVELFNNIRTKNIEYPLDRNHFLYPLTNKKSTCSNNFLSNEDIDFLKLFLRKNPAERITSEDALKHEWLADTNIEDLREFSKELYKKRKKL
Plasmodium falciparum protein kinase 6 (PK6, PF3D7_1337100), sequence (Q8IDW1 1-305): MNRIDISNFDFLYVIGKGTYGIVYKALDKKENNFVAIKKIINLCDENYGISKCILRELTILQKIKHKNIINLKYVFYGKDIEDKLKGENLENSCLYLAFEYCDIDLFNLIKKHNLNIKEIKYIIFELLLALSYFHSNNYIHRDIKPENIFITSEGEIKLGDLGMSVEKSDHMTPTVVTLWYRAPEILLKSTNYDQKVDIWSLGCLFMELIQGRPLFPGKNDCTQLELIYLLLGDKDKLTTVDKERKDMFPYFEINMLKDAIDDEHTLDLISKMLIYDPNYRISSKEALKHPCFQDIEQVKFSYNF
Calcium-dependent protein kinase 1 (Plasmodium falciparum (isolate 3D7)), sequence (P62344 whole entry, looked up): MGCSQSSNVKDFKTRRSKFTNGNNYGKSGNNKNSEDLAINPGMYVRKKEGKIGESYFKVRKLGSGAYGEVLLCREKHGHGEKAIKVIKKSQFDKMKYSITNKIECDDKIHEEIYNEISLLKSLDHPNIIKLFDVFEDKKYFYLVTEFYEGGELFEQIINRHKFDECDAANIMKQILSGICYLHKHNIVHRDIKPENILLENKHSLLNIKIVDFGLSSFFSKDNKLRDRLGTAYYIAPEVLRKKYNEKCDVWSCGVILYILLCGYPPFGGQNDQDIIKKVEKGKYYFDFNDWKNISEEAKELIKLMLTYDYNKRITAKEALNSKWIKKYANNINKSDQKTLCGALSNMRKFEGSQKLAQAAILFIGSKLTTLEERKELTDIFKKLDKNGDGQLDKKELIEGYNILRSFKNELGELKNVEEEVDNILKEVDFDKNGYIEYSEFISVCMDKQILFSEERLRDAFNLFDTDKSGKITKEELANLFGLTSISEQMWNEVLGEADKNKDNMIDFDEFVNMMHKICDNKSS
L-lactate dehydrogenase (Plasmodium falciparum (isolate CDC / Honduras)), sequence (Q27743 whole entry, looked up): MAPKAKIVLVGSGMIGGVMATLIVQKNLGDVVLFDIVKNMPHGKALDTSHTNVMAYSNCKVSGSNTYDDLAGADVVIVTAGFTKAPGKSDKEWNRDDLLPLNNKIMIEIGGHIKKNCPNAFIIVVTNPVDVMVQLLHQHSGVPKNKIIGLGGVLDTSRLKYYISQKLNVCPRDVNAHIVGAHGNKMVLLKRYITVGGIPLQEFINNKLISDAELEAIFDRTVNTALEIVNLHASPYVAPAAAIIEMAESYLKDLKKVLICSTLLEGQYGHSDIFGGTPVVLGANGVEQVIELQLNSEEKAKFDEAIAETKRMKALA

A word on the inhibition: it is the change of the read-out against control, counted positive when it falls. As for `O=c1c2ccccc2[nH]c2nc3ccccc3c(Nc3ccccc3)c12`, the growth inhibition in test [1] is 97% (active); in test [4], 98% (active). For the same molecule, the results for the inhibition in test [2] and in test [3] were 8% and 6%, respectively. The outcome in test [5], in test [6], in test [7] and in test [8] was inactive.
Take `O=C([C@H]1C[C@@H]1c1ccccc1)N(Cc1ccc(-c2ccc(CNCCc3ccccc3)cc2)cc1)C1CCNCC1`: the growth inhibition is 39% in test [1] and 96% (active) in test [4]. Also, the results for the inhibition in test [2] and in test [3] were 36% and -5%, respectively. The result in test [5], in test [6], in test [7] and in test [8] was inactive.
Take `COc1ccc(CN(C)CCCOc2ccc(NC(=O)c3cccc4c(=O)c5cccc(C)c5[nH]c34)cc2)cc1OC`: the growth inhibition in test [1] was 62% (active); in test [4], 96% (active). Besides, the inhibition in test [2] was 3%; in test [3] it was 1%. Further, the outcome in test [5], in test [6], in test [7] and in test [8] was inactive.
For `CN(Cc1cccc(C#N)c1)C1CCN(c2cc(NC(=O)c3ccc(F)cc3)ccn2)CC1`, the growth inhibition is 23% in test [1] and 97% (active) in test [4]. In addition, the inhibition was 4% in test [2] and -1% in test [3]. For the same molecule, the result in test [5], in test [6], in test [7] and in test [8] was inactive.
Take `Cc1cc(-c2cccc(CNCc3ccc(F)cc3)c2)ccc1S(=O)(=O)NCCN1CCCC1`: the growth inhibition was 64% (active) in test [1] and 101% (active) in test [4]. Further, the inhibition in test [2] was 49%; in test [3], 4%. Further, the result in test [5], in test [6], in test [7] and in test [8] was inactive.
Turning to `COc1cc(NCC(O)CNc2cc(Cl)nc3ccccc23)nc2ccccc12` (centres undefined), the growth inhibition in test [1] and in test [4] was 99% (active) in each case. For the same molecule, the inhibition in test [2] was 17%; in test [3], -2%. Besides, the result in test [5], in test [6], in test [7] and in test [8] was inactive.
On to `COc1ccccc1CCNc1nc(C)cc(N[C@@H](Cc2ccccc2)C(=O)NCCc2ccccc2)n1`, for which the values for the growth inhibition in test [1] and in test [4] were 89% (active) and 100% (active), respectively. For the same molecule, the inhibition in test [2] was 16%; in test [3], -3%. Moreover, the outcome in test [5], in test [6], in test [7] and in test [8] was inactive.
With `CCC[C@@H]([C@@H](CC1CCCCC1)C(=O)N[C@H](C(=O)Nc1nccs1)C(C)(C)SCCNC(=O)OCc1ccccn1)N(O)C=O`, the results for the growth inhibition in test [1] and in test [4] were 96% (active) and 99% (active), respectively. The inhibition in test [2] was 17%; in test [3], -5%. For the same molecule, the outcome in test [5], in test [6], in test [7] and in test [8] was inactive.
As to `CN(C)CCOc1cc(NC(=O)Nc2cccc([N+](=O)[O-])c2)ccc1I`, the growth inhibition was 51% (active) in test [1] and 102% (active) in test [4]. The results for the inhibition in test [2] and in test [3] were 8% and 6%, respectively. The result in test [5], in test [6], in test [7] and in test [8] was inactive.
Consider `CC1(C)CCC(C)(C)c2c1ccc(C1CCN(CCCCNC(=O)c3ccc(-c4ccc(C#N)cc4)cc3)CC1)c2OCC(N)=O`, for which the growth inhibition was 100% (active) in test [1] and 102% (active) in test [4]. Besides, the results for the inhibition in test [2] and in test [3] were 99% (active) and -3%, respectively. Also, the outcome in test [5], in test [6], in test [7] and in test [8] was inactive.
On to `CCNC(=O)N1CCN(c2nc(-c3ccccc3)nc(COC)c2Cc2ccc(C)cc2)CC1`, for which the growth inhibition in test [1] is 94% (active); in test [4], 95% (active). The inhibition in test [2] is 27%; in test [3], 0%. For the same molecule, the result in test [5], in test [6], in test [7] and in test [8] was inactive.
On to `COc1cc2c(cc1OC)C(C(=O)Nc1ccc(C(F)(F)F)cc1)C(c1cccs1)N(C)C2=O` (centres undefined), for which the figures for the growth inhibition in test [1] and in test [4] were 86% (active) and 99% (active), respectively. Moreover, the inhibition was 31% in test [2] and 2% in test [3]. Further, the result in test [5], in test [6], in test [7] and in test [8] was inactive.
Consider `COc1cc2nc(NCCCOC(C)C)n3nc(-c4ccccc4)nc3c2cc1OC`, for which the growth inhibition is 97% (active) in test [1] and 94% (active) in test [4]. Further, the inhibition in test [2] is -3%; in test [3] it was -1%. Besides, the outcome in test [5], in test [6], in test [7] and in test [8] was inactive.
In the case of `Cc1cc(NN=Cc2ccccc2F)c2cc(F)ccc2n1`, the growth inhibition is 97% (active) in test [1] and 101% (active) in test [4]. Besides, the inhibition in test [2] is 9%; in test [3], -5%. The result in test [5], in test [6], in test [7] and in test [8] was inactive.
Take `Cc1cc(C(F)(F)F)cc(-n2ncc(-c3ccc(C(=O)NCc4ccccc4N)cc3)c2N)n1`: the growth inhibition was 89% (active) in test [1] and 99% (active) in test [4]. The inhibition is 10% in test [2] and 3% in test [3]. In addition, the result in test [5], in test [6], in test [7] and in test [8] was inactive.
Consider `Fc1ccc2nc(-c3ccc(-c4ccc(CN5CCN(c6ccncc6)CC5)cc4)cc3)[nH]c2c1`, for which the growth inhibition in test [1] was 101% (active); in test [4], 102% (active). Further, the inhibition in test [2] was 37%; in test [3] it was 6%. Moreover, the outcome in test [5], in test [6], in test [7] and in test [8] was inactive.
Take `FC(F)(F)c1ccc2c(NN=Cc3cccc(Cl)c3)ccnc2c1`: the results for the growth inhibition in test [1] and in test [4] were 59% (active) and 93% (active), respectively. The figures for the inhibition in test [2] and in test [3] were 7% and -3%, respectively. Also, the outcome in test [5], in test [6], in test [7] and in test [8] was inactive.
For `COc1ccccc1N1CCN(CCCCNC(=O)c2ccc(NC(=O)c3ccc(C(F)(F)F)cc3)cc2)CC1`, the growth inhibition was 37% in test [1] and 100% (active) in test [4]. The inhibition in test [2] is 25%; in test [3] it was 0%. Moreover, the outcome in test [5], in test [6], in test [7] and in test [8] was inactive.
